# Measured values published in PubChem BioAssay.
# Active and inactive are the calls of the source.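 How the source made its calls, unless noted: active means compounds giving at least 50% inhibition in the cell-based MKP-3 phosphatase rescue imaging test; inactive means the rest.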
# What was measured:
# [1] = inhibitors of TNFa-induced NFkB p65 translocation, primary screen, imaging, HUVEC, MLSMR starter and 10KST1 sets (AID 438;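 active means inhibition above 20% together with a positive visual image hit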;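 further: compound added about 3h40 before a 20 min TNFalpha stimulation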;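 on inhibition: signal is the nuclear over cytoplasmic p65 intensity ratio per well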); settings: HUVEC TNFa-induced p65 nuclear translocation; cell count: measured here: nuclei count (cytotoxicity indicator), at 2.08 µM; inhibition: at 2 µM, stronger effect = higher value, 0% TNFa-plus-vehicle, 100% no-TNFa wells
# [2] = reduction of polyQ htt aggregates in cells – imaging, exon1htt(103Q)mCFP cells, high-content imaging, primary screen (AID 483;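 active means visual image review flags a hit and inhibition of aggregation exceeds 20%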;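 further: compound exposure lasted 3 days before fixation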;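 on nuclei count: percent of the per-plate median nuclei count of sample wells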); settings: exon1htt(103Q)mCFP cell line, aggregate imaging, at 2 µM; inhibition of aggregation: stronger effect = higher value; nuclei count: measured here: cell count, toxicity
# [3] = endothelial E-selectin expression blockers – imaging, HUVEC, immunofluorescence, MLSMR starter and 10KST1 sets, primary screen (AID 487;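 active means visually confirmed hit in the image check and inhibition above 20%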;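 on inhibition: signal is fraction of cell area covered by stained E-selectin grains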;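 on nuclei count: 100% = median nuclei count of all wells on the same plate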); settings: HUVEC TNFalpha-induced E-selectin immunofluorescence imaging, at 2 µM; inhibition: stronger effect = higher value; nuclei count: measured here: cell number, toxicity
# [4] = Primary imaging screen for DUSP6 inhibitors that restore phospho-Erk in transfected HeLa cells, chemical complementation (AID 609); settings: HeLa MKP-3 transfected, phospho-Erk imaging KS statistic, at 10 µM, cells stimulated with TPA for 15 min;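 on inhibition: phospho-Erk level distribution per well compared with pooled transfected vehicle control wells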
# [5] = biological target: Dual specificity protein phosphatase 6 (Homo sapiens) (UniProt Q16828); assay: as above; settings: HeLa MKP-3 transfected, phospho-Erk imaging KS statistic; at 10 µM; stronger effect = higher value; cells stimulated with TPA for 15 min
# [6] = biological target: Voltage-gated potassium channel subunit beta-2 (Rattus norvegicus) (UniProt P62483); assay: inhibitors of rat Kvbeta2 reductase activity – biochemical, NADPH fluorescence, primary screen (AID 622;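 active means fluorescence slope higher than the sample average by over 3 SD, cut at about -0.22 in these data, passing the limit was not always enough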;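 further: slope of raw intensity against log time taken from 70 to 1610 s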); settings: recombinant KvBeta, 4-cyanobenzaldehyde reduction, at 10 µM, stronger effect = higher value
# [7] = biological target: Voltage-gated potassium channel subunit beta-2 (Rattus norvegicus) (UniProt P62483); assay: enhancers of rat Kvbeta2 NADPH turnover – biochemical, NADPH fluorescence, primary screen (AID 623;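 active means NADPH fluorescence slope more negative than the mean of all samples by about 3 SD, 99.7% confidence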;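 further: fluorescence intensity change per second fitted from 20 to 320 s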); settings: Recombinant KvBeta, NADPH fluorescence decrease slope, 10 min; at 10 µM; stronger effect = lower value
# [8] = biological target: Alpha-2C adrenergic receptor (Homo sapiens) (UniProt P18825); assay: compounds altering alpha2C-coupled GIRK flux – cell-based, HEK293 alpha2C/GIRK1/2, thallium flux, primary screen (AID 624;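 active means fluorescence slope after compound addition differing from the mean of all screened samples at 99.7% confidence, in either direction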;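 further: slope of fluorescence ratio to pre-addition baseline per second over 15 to 24 s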); settings: thallium flux BTC fluorescence, at 10 µM, actives lie on both sides
# [9] = biological target: Muscarinic acetylcholine receptor M4 (Homo sapiens) (UniProt P08173); assay: M4-linked GIRK flux change, two-sided – cell-based, HEK293 M4/GIRK, thallium flux, BTC-AM, M4 allosteric agonist project, primary screen (AID 625;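 active means fluorescence slope after compound addition differing from the mean of all tested samples at 99.7% confidence, mostly higher but some lower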;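 further: thallium influx through GIRK channels coupled to M4 in HEK293 cells with BTC-AM dye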); settings: at 10 µM, actives lie on both sides
# [10] = inhibitors of larval lipid processing in zebrafish, primary screen, whole organism, PED6 fluorescence, gall bladder and intestine (AID 686;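 active means a full or partial loss of lipid-probe fluorescence in the fish gall bladder, intestine or both, judged by eye; inactive means no fluorescence loss, or compound toxic to the fish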;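 further: larvae 5 to 7 days old with five fish per well; signal comes from phospholipase A2 cleavage of quenched PED6 carried via bile; overnight exposure to compound and PED6 before scoring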); settings: Zebrafish larvae PED6 lipid processing, fluorescence scoring; screened at 20 µM (by protocol)
# [11] = loss of swimming-algae plug formation – whole organism, Chlamydomonas reinhardtii, WT vs cilia-less mutant, absorbance, 96-well, primary screen (AID 463189;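 active means inhibition at or above 50% relative to wild type and mutant plate controls; inactive means inhibition below 50%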;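 further: 0% = wild type cc124 cells in DMSO and 100% = ciliumless bld1 mutant cells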); settings: Chlamydomonas reinhardtii gravitaxis, OD600 absorbance, 2 days; at 10 µM; stronger effect = higher value
# [12] = blockers of RIG-like receptor reporter activation – cell-based, Sendai virus stimulus, luciferase, 10K MLSCN set, TLR/RLR signaling modifier project, primary screen (AID 602276;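 active means inhibition at or above 50% at 10 µM; inactive means inhibition below 50%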;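 further: firefly luciferase from ISG56 promoter only with Renilla not read in this screen; 0% = Sendai virus plus DMSO and 100% = medium plus DMSO without virus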); settings: HEK293 RL24 IRF3 luciferase reporter, at 10 µM, stronger effect = higher value
# [13] = TLR3 IRF3 reporter activation blockers – cell-based, poly I:C stimulus, luciferase, 10K MLSCN set, primary screen (AID 602277;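 active means inhibition of the reporter signal at or above 50%; inactive means inhibition below 50%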); settings: HEK293-TLR3 RL24 IRF3 luciferase reporter, at 10 µM, stronger effect = higher value
# [14] = measured here: cell density z-score
# [15] = measured here: nuclear c-Myc green intensity z-score
# [16] = measured here: nuclear pErk red intensity z-score, stronger effect = higher value
# Sequence of Muscarinic acetylcholine receptor M4 (Homo sapiens) (P08173 whole entry, looked up): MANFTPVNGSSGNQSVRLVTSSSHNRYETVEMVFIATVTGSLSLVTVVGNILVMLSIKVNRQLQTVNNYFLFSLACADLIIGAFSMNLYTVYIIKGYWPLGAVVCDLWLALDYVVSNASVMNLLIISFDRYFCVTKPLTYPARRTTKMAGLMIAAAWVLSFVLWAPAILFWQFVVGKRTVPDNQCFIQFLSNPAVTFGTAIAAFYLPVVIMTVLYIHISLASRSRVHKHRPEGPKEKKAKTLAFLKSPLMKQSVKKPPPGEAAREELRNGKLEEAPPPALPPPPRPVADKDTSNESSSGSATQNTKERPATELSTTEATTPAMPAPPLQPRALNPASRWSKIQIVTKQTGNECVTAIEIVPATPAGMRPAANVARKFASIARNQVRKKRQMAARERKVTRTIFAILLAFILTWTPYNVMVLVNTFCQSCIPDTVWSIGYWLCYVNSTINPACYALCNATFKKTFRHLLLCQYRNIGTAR
# Sequence of Alpha-2C adrenergic receptor (Homo sapiens) (P18825 whole entry, looked up): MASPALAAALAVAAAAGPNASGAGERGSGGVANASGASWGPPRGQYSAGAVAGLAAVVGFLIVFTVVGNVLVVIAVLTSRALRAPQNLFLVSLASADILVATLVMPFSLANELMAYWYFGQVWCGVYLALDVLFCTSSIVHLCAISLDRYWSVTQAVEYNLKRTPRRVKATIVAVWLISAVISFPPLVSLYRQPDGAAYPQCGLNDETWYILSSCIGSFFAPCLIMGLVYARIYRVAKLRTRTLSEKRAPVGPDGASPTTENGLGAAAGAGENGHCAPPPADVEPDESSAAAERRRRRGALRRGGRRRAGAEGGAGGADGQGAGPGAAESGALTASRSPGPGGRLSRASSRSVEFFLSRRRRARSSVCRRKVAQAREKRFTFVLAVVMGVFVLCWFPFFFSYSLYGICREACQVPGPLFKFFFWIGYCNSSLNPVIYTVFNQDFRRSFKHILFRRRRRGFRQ
# Sequence of Voltage-gated potassium channel subunit beta-2 (Rattus norvegicus) (P62483 whole entry, looked up): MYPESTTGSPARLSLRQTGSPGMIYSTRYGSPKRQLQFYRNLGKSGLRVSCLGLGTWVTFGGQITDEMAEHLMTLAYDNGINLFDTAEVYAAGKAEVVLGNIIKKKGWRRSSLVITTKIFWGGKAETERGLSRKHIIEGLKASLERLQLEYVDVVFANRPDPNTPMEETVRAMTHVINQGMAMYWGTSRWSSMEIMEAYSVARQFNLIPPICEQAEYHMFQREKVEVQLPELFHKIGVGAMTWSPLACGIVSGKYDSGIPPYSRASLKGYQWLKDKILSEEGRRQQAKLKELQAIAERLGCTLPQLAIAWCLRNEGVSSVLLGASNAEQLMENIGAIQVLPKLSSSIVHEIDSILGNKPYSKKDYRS
# Sequence of Dual specificity protein phosphatase 6 (Homo sapiens) (Q16828 whole entry, looked up): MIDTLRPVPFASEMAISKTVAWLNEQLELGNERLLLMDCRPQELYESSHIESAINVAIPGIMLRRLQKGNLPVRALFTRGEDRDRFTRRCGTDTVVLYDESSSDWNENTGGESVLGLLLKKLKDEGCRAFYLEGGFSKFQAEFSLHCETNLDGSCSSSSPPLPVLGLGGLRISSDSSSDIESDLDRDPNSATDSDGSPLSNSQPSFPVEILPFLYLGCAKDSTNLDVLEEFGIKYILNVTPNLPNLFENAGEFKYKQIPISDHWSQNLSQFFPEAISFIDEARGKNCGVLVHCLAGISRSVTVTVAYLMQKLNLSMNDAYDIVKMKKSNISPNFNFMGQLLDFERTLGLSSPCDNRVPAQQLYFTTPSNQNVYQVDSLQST
Compound,cell count [1],inhibition [1],inhibition of aggregation [2],nuclei count [2] [%],inhibition [3],nuclei count [3] [%],"z-score [4, 14]","z-score [4, 15]","z-score [4, 16]",inhibition [5],fluorescence slope [6],NADPH fluorescence slope [7],slope [8],fluorescence slope [9],outcome [10],inhibition [11],inhibition [12],inhibition [13]
CCOC(=O)c1[nH]c2ccc(OC)cc2c1NC(=O)CCN1CCC(C)CC1,568,-0.3% (inactive),6.8% (inactive),110,-54.8% (inactive),115,0.39,-0.288,-0.933,-8.59% (inactive),-0.339 (inactive),-3.9e-05 (inactive),0.00576 (inactive),0.00353 (inactive),inactive,29.3% (inactive),-0.0655% (inactive),13.6% (inactive)
CCOc1ccc(C2/C(=C(/O)c3ccc(OC)cc3)C(=O)C(=O)N2c2cc(C)on2)cc1OC (stereo unspecified),314,-5.2% (inactive),2.5% (inactive),87.7,-84.6% (inactive),122,0.762,0.679,-1.01,-5.26% (inactive),-0.434 (inactive),-0.000115 (inactive),0.00335 (inactive),,,-9.21% (inactive),-8.23% (inactive),-11.7% (inactive)
COC(=O)/C=c1/s/c(=C(/C#N)C(=O)N2CCOCC2)n(-c2ccccc2)c1=O,611,1.5% (inactive),-12.2% (inactive),98.4,7.3% (inactive),119,0.31,-0.164,-0.787,1.63% (inactive),-0.479 (inactive),-5e-05 (inactive),0.0052 (inactive),0.00508 (inactive),inactive,21% (inactive),15.2% (inactive),17.7% (inactive)
Cn1c(=O)c2c(nc(Oc3ccc4c(c3)OCO4)n2Cc2ccc(F)cc2)n(C)c1=O,691,-7.2% (inactive),4.8% (inactive),108,-27.6% (inactive),90.8,-1.8,-0.122,-1.44,1.9e-07% (inactive),-0.503 (inactive),-2e-05 (inactive),0.00727 (inactive),0.00586 (inactive),inactive,-14.6% (inactive),20.6% (inactive),26.7% (inactive)
Cc1c(C2Nc3ccccc3NC3=C2C(=O)CC(C)(C)C3)cnn1C (stereo unspecified),678,34.8% (active),-2% (inactive),115,-16.2% (inactive),101,0.508,-0.847,-0.607,14.7% (inactive),-0.548 (inactive),-2.1e-05 (inactive),0.00605 (inactive),0.00628 (inactive),inactive,14.4% (inactive),35.1% (inactive),99.4% (active)
CCCc1nc(N2CCOCC2)c(C#N)c2c1CCCC2,496,-5.5% (inactive),-8.4% (inactive),89.6,-58.9% (inactive),128,-0.193,0.212,-0.0343,5.35% (inactive),-0.436 (inactive),-0.000102 (inactive),0.00439 (inactive),0.00443 (inactive),inactive,-4.21% (inactive),19.9% (inactive),22.6% (inactive)
